Among all 5,500 compounds or so, about 2,000 (36%) were called active. Inconclusive results (about 18%) are left out. No stated cut-off is given here; in the data, active means normalized growth mostly below about 0.91 (no sharp cut-off); inconclusive means no clear call, values can overlap the other calls; inactive means mostly above about 0.92. This is one part of the list.
Test: chemical genetic growth profiling, strain panel (AID 1159580);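 further: tested at 20 µM; growth read once vehicle control cultures reached saturation at 30 °C; 1 = growth at the plate median or of vehicle wells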
Conditions: growth OD
[1] = S. cerevisiae deletion strains, locus YHR030C, strain SLT2, stronger effect = lower value
[2] = S. cerevisiae deletion strains, locus YJL095W, strain BCK1, stronger effect = lower value

Measured: normalized growth

COc1ccc(-c2coc3c(OC)c(O)ccc3c2=O)cc1
inactive: S. cerevisiae deletion strains, locus YBR021W, strain FUR4, stronger effect = lower value 0.951 | S. cerevisiae deletion strains, locus YBR229C, strain ROT2, stronger effect = lower value 0.92 | S. cerevisiae deletion strains, locus YCL029C, strain bik1, stronger effect = lower value 0.97 | S. cerevisiae deletion strains, locus YDL035C, strain GPR1, stronger effect = lower value 0.935 | S. cerevisiae deletion strains, locus YDL074C, strain BRE1, stronger effect = lower value 0.9 | S. cerevisiae deletion strains, locus YDL101C, strain DUN1, stronger effect = lower value 0.928 | S. cerevisiae deletion strains, locus YDL185W, strain tfp1, stronger effect = lower value 0.949 | S. cerevisiae deletion strains, locus YDL192W, strain arf1, stronger effect = lower value 0.931 | S. cerevisiae deletion strains, locus YDR101C, strain arx1, stronger effect = lower value 0.944 | S. cerevisiae deletion strains, locus YDR318W, strain mcm21, stronger effect = lower value 0.951 | S. cerevisiae deletion strains, locus YDR388W, stronger effect = lower value 0.965 | S. cerevisiae deletion strains, locus YDR502C, strain sam2, stronger effect = lower value 0.953 | S. cerevisiae deletion strains, locus YEL061C, strain CIN8, stronger effect = lower value 0.958 | S. cerevisiae deletion strains, locus YER110C, stronger effect = lower value 0.953 | S. cerevisiae deletion strains, locus YER155C, strain BEM2, stronger effect = lower value 0.997 | S. cerevisiae deletion strains, locus YER167W, strain BCK2, stronger effect = lower value 0.956 | S. cerevisiae deletion strains, locus YGL078C, strain dbp3, stronger effect = lower value 0.961 | S. cerevisiae deletion strains, locus YGL248W, strain PDE1, stronger effect = lower value 0.927 | S. cerevisiae deletion strains, locus YGR135W, strain pre9, stronger effect = lower value 0.931 | S. cerevisiae deletion strains, locus YGR252W, strain gcn5, stronger effect = lower value 0.826 | [1] 0.976 | S. cerevisiae deletion strains, locus YHR079C, strain IRE1 (second series), stronger effect = lower value 0.946 | S. cerevisiae deletion strains, locus YHR094C, strain hxt1, stronger effect = lower value 0.952 | S. cerevisiae deletion strains, locus YHR129C, strain ARP1, stronger effect = lower value 0.96 | S. cerevisiae deletion strains, locus YHR200W, strain rpn10, stronger effect = lower value 0.936 | S. cerevisiae deletion strains, locus YIL066C, strain RNR3, stronger effect = lower value 0.882 | S. cerevisiae deletion strains, locus YIL073C, strain SPO22, stronger effect = lower value 0.884 | S. cerevisiae deletion strains, locus YIL125W, strain kgd1, stronger effect = lower value 0.967 | S. cerevisiae deletion strains, locus YIR030C, strain dcg1, stronger effect = lower value 0.962 | [2] 0.813 | S. cerevisiae deletion strains, locus YJL134W, strain LCB3, stronger effect = lower value 0.968 | S. cerevisiae deletion strains, locus YJL168C, strain set2, stronger effect = lower value 0.963 | S. cerevisiae deletion strains, locus YJL187C, strain SWE1 (second series), stronger effect = lower value 0.916 | S. cerevisiae deletion strains, locus YJR043C, strain POL32, stronger effect = lower value 0.914 | S. cerevisiae deletion strains, locus YKL009W, strain mrt4, stronger effect = lower value 0.928 | S. cerevisiae deletion strains, locus YKL068W, stronger effect = lower value 0.946 | S. cerevisiae deletion strains, locus YKL085W, strain MDH1 (second series), stronger effect = lower value 0.944 | S. cerevisiae deletion strains, locus YKL085W, strain MDH1, stronger effect = lower value 0.944 | S. cerevisiae deletion strains, locus YKL190W, strain CNB1, stronger effect = lower value 0.958 | S. cerevisiae deletion strains, locus YLR039C, strain RIC1, stronger effect = lower value 0.861 | S. cerevisiae deletion strains, locus YLR058C, strain SHM2, stronger effect = lower value 0.931 | S. cerevisiae deletion strains, locus YLR102C, strain apc9, stronger effect = lower value 0.965 | S. cerevisiae deletion strains, locus YLR262C, strain YPT6, stronger effect = lower value 0.86 | S. cerevisiae deletion strains, locus YLR268W, strain sec22, stronger effect = lower value 0.942 | S. cerevisiae deletion strains, locus YLR330W, strain CHS5, stronger effect = lower value 0.953 | S. cerevisiae deletion strains, locus YLR342W, strain FKS1 (second series), stronger effect = lower value 0.86 | S. cerevisiae deletion strains, locus YLR371W, strain rom2, stronger effect = lower value 0.969 | S. cerevisiae deletion strains, locus YML016C, strain PPZ1, stronger effect = lower value 0.963 | S. cerevisiae deletion strains, locus YML032C, strain rad52, stronger effect = lower value 0.958 | S. cerevisiae deletion strains, locus YML124C, strain tub3, stronger effect = lower value 0.952 | S. cerevisiae deletion strains, locus YMR078C, strain ctf18, stronger effect = lower value 0.95 | S. cerevisiae deletion strains, locus YMR223W, strain ubp8, stronger effect = lower value 0.943 | S. cerevisiae deletion strains, locus YMR307W, strain GAS1, stronger effect = lower value 0.769 | S. cerevisiae deletion strains, locus YNL067W, strain RPL9B, stronger effect = lower value 0.918 | S. cerevisiae deletion strains, locus YNL233W, strain BNI4, stronger effect = lower value 0.892 | S. cerevisiae deletion strains, locus YNL250W, strain rad50, stronger effect = lower value 0.968 | S. cerevisiae deletion strains, locus YNL271C, strain bni1, stronger effect = lower value 0.945 | S. cerevisiae deletion strains, locus YNL298W, strain CLA4, stronger effect = lower value 0.94 | S. cerevisiae deletion strains, locus YNR052C, strain pop2, stronger effect = lower value 0.964 | S. cerevisiae deletion strains, locus YOL006C, strain TOP1, stronger effect = lower value 0.742 | S. cerevisiae deletion strains, locus YOL012C, strain htz1 0.945 | S. cerevisiae deletion strains, locus YOL147C, strain pex11, stronger effect = lower value 0.966 | S. cerevisiae deletion strains, locus YOR061W, strain CKA2, stronger effect = lower value 0.933 | S. cerevisiae deletion strains, locus YOR069W, strain VPS5, stronger effect = lower value 0.969 | S. cerevisiae deletion strains, locus YOR136W, strain idh2, stronger effect = lower value 0.98 | S. cerevisiae deletion strains, locus YOR144C, strain elg1, stronger effect = lower value 0.966 | S. cerevisiae deletion strains, locus YOR184W, strain ser1, stronger effect = lower value 0.876 | S. cerevisiae deletion strains, locus YOR316C, strain cot1, stronger effect = lower value 0.961 | S. cerevisiae deletion strains, locus YPL055C, strain LGE1, stronger effect = lower value 0.86 | S. cerevisiae deletion strains, locus YPR119W, strain clb2, stronger effect = lower value 0.977 | S. cerevisiae deletion strains, locus YPR141C, strain kar3, stronger effect = lower value 0.955 | S. cerevisiae deletion strains, locus YPR163C, strain tif3, stronger effect = lower value 0.931 | S. cerevisiae deletion strains, locus YPR167C, strain met16, stronger effect = lower value 0.954 | S. cerevisiae deletion strains, strain wtn01, stronger effect = lower value 0.962 | S. cerevisiae strains, strain wild type, stronger effect = lower value 0.95
active: S. cerevisiae deletion strains, locus YDL134C, strain PPH21, stronger effect = lower value 0.888 | S. cerevisiae deletion strains, locus YDR162C, strain NBP2, stronger effect = lower value 0.792 | S. cerevisiae deletion strains, locus YGL086W, strain mad1, stronger effect = lower value 0.929 | S. cerevisiae deletion strains, locus YKR001C, strain vps1, stronger effect = lower value 0.896 | S. cerevisiae deletion strains, locus YLR418C, strain cdc73, stronger effect = lower value 0.808 | S. cerevisiae deletion strains, locus YNL307C, strain MCK1, stronger effect = lower value 0.896

COc1ccc(-c2coc3c(O)c(O)c(OC)cc3c2=O)cc1
inactive: [1] 0.96 | S. cerevisiae deletion strains, locus YHR079C, strain IRE1, stronger effect = lower value 0.969 | [2] 0.955 | S. cerevisiae deletion strains, locus YJR066W, strain TOR1, stronger effect = lower value 0.912 | S. cerevisiae deletion strains, locus YLR113W, strain HOG1, stronger effect = lower value 0.955 | S. cerevisiae deletion strains, locus YNL183C, strain NPR1, stronger effect = lower value 0.888 | S. cerevisiae deletion strains, locus YOR231W, strain MKK1, stronger effect = lower value 0.971 | S. cerevisiae deletion strains, locus YPL256C, strain CLN2, stronger effect = lower value 0.953
